Sampled rows, rich in hits. Any-hit rate of the full collection: about 4.7%.
tim23-1 inh – growth inhibitors of tim23-1 mutant yeast. S. cerevisiae tim23-1 growth, BacTiter-Glo luminescence, 24 h. 1.3% of 330,000 active. AID 463212. inhibition, % at 20 µM;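 active = growth inhibition of the mutant yeast at or above 50%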;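 note: temperature-sensitive mutant grown at 25 °C; plate controls were DMSO-treated mutant yeast for no effect and medium wells lacking yeast for full effect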
SKKanGAS inh – inhibitors of SKKanGAS S. pyogenes growth in kanamycin (SK-promoter or general growth effect) | 1.3% of 300,000 active | inhibition, % at 7.5 µM | BacTiter-Glo, 6 h | AID 1662;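 active = mean replicate score, as percent of positive control median, at least 50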;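 note: strain carries kanamycin resistance gene driven by streptokinase promoter and grows in 40 µg/ml kanamycin; loss of luminescence reflects streptokinase promoter inhibition or plain growth inhibition; 0% = median of DMSO wells and 100% = positive control at its reference dose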
TIM10 inh – growth inhibitors of TIM10 yeast strain; S. cerevisiae TIM10 strain growth, BacTiter-Glo luminescence, 24 h; inhibition, % at 10 µM; 1.4% of 330,000 active; AID 463195;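 active = inhibition of 40% or more at the single tested concentration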;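 note: wild-type TIM10 isogenic control strain grown at permissive 25 °C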
ATG4B inh – inhibitors of human ATG4B cysteine protease | ATG4B cleavage of LC3-PLA2, NBD-HPC fluorescence, 1 h | inhibition, % at 8.33 µM | 0.51% of 340,000 active | AID 504462; in the data active = inhibition above about 40%
Target sequence (Q9Y4P1 whole entry, looked up): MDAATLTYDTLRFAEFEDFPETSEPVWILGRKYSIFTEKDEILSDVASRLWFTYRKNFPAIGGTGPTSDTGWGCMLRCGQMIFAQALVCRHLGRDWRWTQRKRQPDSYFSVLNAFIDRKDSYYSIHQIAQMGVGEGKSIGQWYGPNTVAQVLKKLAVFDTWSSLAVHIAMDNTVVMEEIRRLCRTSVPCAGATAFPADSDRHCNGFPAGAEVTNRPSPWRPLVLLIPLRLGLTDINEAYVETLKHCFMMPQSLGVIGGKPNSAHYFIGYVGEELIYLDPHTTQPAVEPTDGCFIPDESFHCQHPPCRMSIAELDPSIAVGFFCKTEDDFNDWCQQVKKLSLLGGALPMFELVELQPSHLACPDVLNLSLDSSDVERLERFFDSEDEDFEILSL
tim10-1 inh – inhibits growth of tim10-1 mutant yeast. S. cerevisiae tim10-1 ts strain growth, BacTiter-Glo, 24 h. inhibition, % at 20 µM. 2.2% of 330,000 active;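 active = inhibition of at least 40%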;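 note: mutant grown at 25 °C; 0% = DMSO wells with yeast and 100% = wells holding no yeast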
PfHsp90 yeast 2 – growth inhibition of yeast expressing Plasmodium Hsp90; S. cerevisiae expressing PfHsp90, BacTiter-Glo ATP, 48 h; yeast lacking PDR1 and PDR3 efflux regulators; 0.32% of 310,000 active; inhibition, % at 9.4 µM; AID 504621;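 active = every replicate shows inhibition above about 80%, whatever the replicate mean, limit read from the data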;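 note: 0% = DMSO neutral controls and 100% = 20 µM radicicol positive controls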
tim10 confirm – confirmation of TIM10 yeast growth inhibitors; shares compounds with TIM10 inh; S. cerevisiae tim10 strain growth, BacTiter-Glo luminescence, 24 h; inhibition, % at 10 µM; 63% of 4,600 active;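 active = inhibition of yeast growth at or above a set limit in either of two replicates at 10 µM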;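 note: this counterscreen used the strain with wild-type TIM10; 0% = yeast with DMSO and 100% = medium wells lacking yeast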
* hit, by the source's call; nt = no result given.

SMILES	tim23-1 inh	SKKanGAS inh	TIM10 inh	ATG4B inh	tim10-1 inh	PfHsp90 yeast 2	tim10 confirm
COc1ccc(C(=O)c2ccc(OC)c3cccc(O)c23)cc1OC	35.9	4.3	43.8*	1.9	31.3	-24.2	26.8
O=C(NC1CCc2ccccc21)c1cc(COc2ccc(F)cc2Cl)on1 (stereo unspecified)	15.5	-5.7	67.9*	6.1	11.5	16.8	-1.4
C[C@]12C(=O)N(c3ccc(F)cc3)C(=O)N1[C@H]1c3ccccc3OC[C@@H]1[C@H]2c1ccccc1	34.3	nt	43.7*	-6.4	25.9	-84.8	42.6*
Cn1c(=O)[nH]c(=O)c2c1nc(N1CCCCCC1)n2CC(N)=O	11.8	1.9	-4.1	-14.6	-24.5	-29.7	nt
CCc1ccc(NC(=S)/N=C(\N)Nc2nc(C)c3cc(CC)ccc3n2)cc1	8.2	42.8	13.8	-4.9	27.8	2.2	nt
CCN(CC)c1ccc(C=C2C(=O)OC(C)(C(C)(C)C)OC2=O)cc1 (stereo unspecified)	25.4	-0.6	0.4	-1.4	13.0	-15.1	nt
CC(C)N(Cc1nc(-c2ccccc2)no1)C(=O)C(C)(C)C	11.4	-3.5	9.8	5.3	15.7	12.9	nt
O=C(c1ccccc1Cl)N(C(=O)c1ccccc1Cl)c1nccc(-c2cccs2)n1	28.4	3.7	41.8*	0.5	27.3	-31.3	10.2
CCCCNC(=S)N/N=C/c1sccc1C	43.5	-5.4	59.4*	9.3	30.8	-75.2	46.6*
Cc1cc(C(F)(F)F)n2nc(C)c(-c3ccc(Cl)cc3)c2n1	0.5	-1.4	-22.1	-2.3	14.5	17.0	nt
Cc1ccc(S(=O)(=O)n2nc(OC(=O)c3cccs3)cc2N)cc1	37.2	1.9	47.3*	-6.6	33.8	-14.4	17.8
COCCN(CC(=O)Nc1cccc(C)c1C)C(=O)Cn1cnc2ccccc2c1=O	9.6	nt	4.3	-9.3	8.1	-12.8	nt
COc1ccc2ccccc2c1/C=N/NC(=S)Nc1cc(S(=O)(=O)N2CCOCC2)ccc1N1CCOCC1	28.1	21.7	-3.0	-10.6	27.0	-23.2	nt
COc1ccccc1C(=O)Nc1nnc(-c2ccc(F)cc2)o1	19.8	-3.2	14.9	-9.3	14.4	-10.3	nt
CCOC(=O)C1=C(C)NC(=S)NC1c1ccc(-c2ccc(Cl)cc2)o1 (stereo unspecified)	28.9	-2.6	44.4*	-13.9	29.0	-37.3	33.2*
O=C(N=Nc1c(O)[nH]c2ccc(Br)cc12)c1ccccc1-n1cccc1	29.5	7.3	48.2*	5.8	32.5	16.8	35.5*
O=C(C1CC1)N1CCc2cc(Br)cc(S(=O)(=O)N3CCCCCC3)c21	-32.7	-0.8	47.2*	-11.4	-1.5	nt	-65.9
Cc1cc(C)cc(C(=O)NC(=S)Nc2ccc(Cc3ccncc3)cc2)c1	33.6	2.9	47.1*	-5.4	19.2	20.1	8.6
CCc1ccccc1NC(=O)CCS(=O)(=O)c1ccc(Br)cc1	22.7	0.7	-12.4	-3.0	-2.2	3.7	nt
C=CCNC(=O)C12CCC(C)(C(=O)[C@H]1Br)C2(C)C (stereo partly specified)	11.9	0.7	42.4*	-8.1	12.1	11.3	-20.2
O=C(CSc1ccc(-c2ccccc2)nn1)c1cccs1	10.5	-6.1	40.9*	-2.6	21.3	-95.0	16.2
O=C(O)Cc1ccc(N=Cc2c(O)ccc3ccccc23)cc1	33.7	-2.4	20.1	-1.1	-9.1	10.8	nt
COc1cc(NC(=O)c2cccs2)cc(OC)c1	28.9	-1.4	69.8*	1.6	25.8	-10.6	55.8*
Oc1ccccc1C(=S)N1CCN(c2cccc(Cl)c2)CC1	40.3	-2.9	37.3	8.0	28.2	23.0	nt
CCOC(=O)c1c(CN2CCOCC2)n(-c2ccccc2)c2cc(Br)c(O)c(CN(C)C)c12	35.1	6.3	56.8*	4.5	37.8	-9.8	39.9*
SMILES	tim23-1 inh	SKKanGAS inh	TIM10 inh	ATG4B inh	tim10-1 inh	PfHsp90 yeast 2	tim10 confirm
Cc1cc(/C=C2\NC(=S)N(C)C2=O)ccc1N1CCCC1	-14.9	17.2	41.9*	8.2	30.2	-19.1	40.1*
COC(=O)CNC(=O)CSc1nc2sccc2c(=O)n1-c1ccccc1	5.9	0.3	10.2	-6.9	14.9	0.2	nt
O=C(Nc1ccc(C(F)(F)F)cc1Cl)c1ccc(Cn2cc(Br)cn2)o1	23.6	-2.0	7.4	1.4	36.6	-38.1	nt
O=S(=O)(NCCCc1ccccc1)c1ccc(F)c(F)c1	29.0	2.3	-10.2	-2.0	5.7	-9.7	nt
O=C(CSc1nnc(-c2ccccc2)o1)N1CCc2ccccc2C1	13.9	-5.4	7.8	2.1	35.7	nt	nt
O=C(c1ccc([N+](=O)[O-])o1)N1CCN(c2nc3ccc(F)cc3s2)CC1	-41.5	8.8	40.3*	5.1	2.6	nt	80.7*
O=C(c1cc(-c2ccccc2Cl)on1)N1CCCC1	24.6	-17.2	14.8	9.3	-8.3	-90.6	nt
Cc1ccc(Oc2ccc(-c3nc(N)nc(N)n3)cc2)cc1	23.1	nt	44.5*	10.2	27.1	-14.0	-35.5
O=C(Nc1cc(=O)[nH]c2nc(-c3ccc(Cl)cc3)nn12)c1ccccc1	-11.4	20.5	-4.3	-3.0	14.3	nt	nt
CC(=O)c1cc(C#N)c(Oc2cccc(C(F)(F)F)c2)nc1C	-7.9	1.4	-37.5	-1.4	-31.7	-7.3	nt
CCCOc1ccc(/C=C/C(=O)Nc2ccc([N+](=O)[O-])cc2)cc1	-9.9	27.2	14.7	-4.9	17.9	-102.0	nt
CCc1ccc(C(=O)NNc2ccc(Cl)cc2)cc1	30.5	5.5	53.3*	4.8	4.5	-2.3	53.3*
O=C(COC(=O)Cc1ccc(F)cc1)NC(=O)c1ccccc1	10.9	-1.7	-1.0	-13.7	-2.7	9.8	nt
Cc1ccc(NC(=O)c2ccc3c(c2)OCO3)cc1Cl	47.7	5.8	41.8*	8.9	-27.1	-4.5	34.2*
C=CCNc1nc(N)c([N+](=O)[O-])c(Nc2ccccc2OC)n1	30.8	4.1	40.9*	-2.3	34.1	-19.3	69.2*
O=C(Nc1nnc(-c2ccco2)s1)C1CCCCC1	-1.5	-3.4	-11.6	-2.6	6.2	20.5	nt
O=C(c1cc(Sc2cccc(Cl)c2)nc2ccccc12)N1CCN(c2ccccn2)CC1	35.9	22.3	21.8	19.9	1.1	-2.2	nt
O=C(Nc1ccc(Cl)cc1)Nc1cc([N+](=O)[O-])ccc1F	13.6	-4.7	13.2	-6.3	15.5	12.4	nt
COc1cccc(-c2cc(=O)c3cc(NC(=O)c4ccc(N(C)C)cc4)ccc3[nH]2)c1	-2.7	17.6	66.6*	-2.9	-10.8	nt	-10.5
CCOC(=O)C1=C(C)NC(=O)NC1c1ccc(-c2ccc(Cl)cc2)o1 (stereo unspecified)	15.7	-3.2	12.5	4.6	16.0	-2.6	nt

High-throughput results (PubChem)
